# Measurements: paper PMC7862700, “An all-to-all approach to the identification of sequence-specific readers for epigenetic DNA modifications on cytosine”
# Columns and labels:
# Assay in all cases: DAPPL (digital affinity profiling via proximity ligation, sequencing); 10 mM Tris-HCl pH 7.5, 50 mM NaCl, 1 mM DTT, 4% glycerol, room temperature, 30 min; GST-TFs on glutathione beads, 16-mer random dsDNA library, 0.1% formaldehyde crosslink after washing; high values mean tight binding
# FLI1 = target: T1, FLI1 (Homo sapiens, UniProt Q01543 1-452); conditions: protein: recombinant; tags: N-terminal GST; dsDNA, one strand shown
# T1 sequence: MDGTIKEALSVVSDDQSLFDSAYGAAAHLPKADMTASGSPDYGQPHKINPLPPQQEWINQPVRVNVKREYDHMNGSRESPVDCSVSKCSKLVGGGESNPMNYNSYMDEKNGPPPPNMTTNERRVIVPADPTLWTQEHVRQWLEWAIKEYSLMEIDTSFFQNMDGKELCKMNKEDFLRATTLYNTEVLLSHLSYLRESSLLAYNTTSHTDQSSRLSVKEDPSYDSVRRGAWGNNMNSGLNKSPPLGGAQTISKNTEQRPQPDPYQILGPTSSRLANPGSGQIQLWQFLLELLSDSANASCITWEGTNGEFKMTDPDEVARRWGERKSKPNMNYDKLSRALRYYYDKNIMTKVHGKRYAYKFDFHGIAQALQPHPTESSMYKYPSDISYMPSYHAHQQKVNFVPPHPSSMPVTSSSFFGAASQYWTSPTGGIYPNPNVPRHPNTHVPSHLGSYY
# In short: (§1)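 Human transcription factors fused to GST were expressed in yeast, captured on glutathione beads, given DNA barcodes and pooled with a GST-only negative control. Pools were incubated with 200 nmole of a 16-mer random double-stranded DNA library in Tris/NaCl/DTT/glycerol buffer at room temperature for 30 min. They were then washed, crosslinked with 0.1% formaldehyde, proximity-ligated (BsaI/T4 ligase, 1 h, 37 °C), PCR-amplified and sequenced on an Illumina NextSeq500. Binding signal is each 6-mer's read frequency for a factor divided by its frequency for the GST control.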
# ELK1 = target: T2, ELK1 (Homo sapiens, UniProt P19419 1-428); conditions: protein: recombinant; tags: N-terminal GST; dsDNA, one strand shown
# T2 sequence: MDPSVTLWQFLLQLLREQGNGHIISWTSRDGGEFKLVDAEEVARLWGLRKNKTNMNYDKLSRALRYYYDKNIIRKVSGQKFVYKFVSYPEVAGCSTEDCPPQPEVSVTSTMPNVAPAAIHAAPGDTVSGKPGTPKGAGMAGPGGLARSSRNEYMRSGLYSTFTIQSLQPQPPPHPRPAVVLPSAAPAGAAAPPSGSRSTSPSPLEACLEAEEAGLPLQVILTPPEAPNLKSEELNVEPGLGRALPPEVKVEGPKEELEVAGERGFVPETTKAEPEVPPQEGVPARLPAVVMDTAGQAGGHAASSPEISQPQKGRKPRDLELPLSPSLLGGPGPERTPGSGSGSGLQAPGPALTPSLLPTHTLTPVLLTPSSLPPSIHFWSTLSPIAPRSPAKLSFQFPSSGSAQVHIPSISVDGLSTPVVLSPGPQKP
# In short: as §1
# GABPA = target: T3, GABPA (Homo sapiens, UniProt Q06546 1-454); conditions: protein: recombinant; tags: N-terminal GST; dsDNA, one strand shown
# T3 sequence: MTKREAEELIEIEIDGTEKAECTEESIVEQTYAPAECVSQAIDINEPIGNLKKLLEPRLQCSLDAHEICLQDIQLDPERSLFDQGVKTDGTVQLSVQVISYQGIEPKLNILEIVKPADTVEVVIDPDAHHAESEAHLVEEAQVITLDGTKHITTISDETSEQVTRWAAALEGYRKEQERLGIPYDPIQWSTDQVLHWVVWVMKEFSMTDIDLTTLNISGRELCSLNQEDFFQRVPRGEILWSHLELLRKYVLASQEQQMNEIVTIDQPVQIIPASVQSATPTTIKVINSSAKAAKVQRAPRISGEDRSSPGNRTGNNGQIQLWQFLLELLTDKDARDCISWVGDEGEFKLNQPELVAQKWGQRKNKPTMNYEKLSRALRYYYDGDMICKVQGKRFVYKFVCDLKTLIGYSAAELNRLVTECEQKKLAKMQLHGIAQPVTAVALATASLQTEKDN
# In short: as §1
# ERG = target: T4, ERG (Homo sapiens, UniProt P11308 1-479); conditions: protein: recombinant; tags: N-terminal GST; dsDNA, one strand shown
# T4 sequence: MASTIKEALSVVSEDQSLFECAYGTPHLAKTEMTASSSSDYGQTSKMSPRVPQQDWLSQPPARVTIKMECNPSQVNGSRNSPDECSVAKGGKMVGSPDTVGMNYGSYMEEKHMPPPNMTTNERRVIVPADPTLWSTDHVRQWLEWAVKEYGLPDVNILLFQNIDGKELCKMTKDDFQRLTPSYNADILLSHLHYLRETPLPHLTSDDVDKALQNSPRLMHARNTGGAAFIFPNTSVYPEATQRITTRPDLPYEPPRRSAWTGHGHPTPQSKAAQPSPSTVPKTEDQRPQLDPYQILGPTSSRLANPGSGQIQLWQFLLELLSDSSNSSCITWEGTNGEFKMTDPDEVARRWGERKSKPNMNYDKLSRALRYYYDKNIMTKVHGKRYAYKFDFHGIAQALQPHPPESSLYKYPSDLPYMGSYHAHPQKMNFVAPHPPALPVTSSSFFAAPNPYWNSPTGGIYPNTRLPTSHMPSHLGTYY
# In short: as §1
# ELF1 = ELF1 (Homo sapiens, UniProt P32519 1-619); conditions: protein: recombinant; tags: N-terminal GST; dsDNA, one strand shown
# Sequence of ELF1 (P32519 whole entry): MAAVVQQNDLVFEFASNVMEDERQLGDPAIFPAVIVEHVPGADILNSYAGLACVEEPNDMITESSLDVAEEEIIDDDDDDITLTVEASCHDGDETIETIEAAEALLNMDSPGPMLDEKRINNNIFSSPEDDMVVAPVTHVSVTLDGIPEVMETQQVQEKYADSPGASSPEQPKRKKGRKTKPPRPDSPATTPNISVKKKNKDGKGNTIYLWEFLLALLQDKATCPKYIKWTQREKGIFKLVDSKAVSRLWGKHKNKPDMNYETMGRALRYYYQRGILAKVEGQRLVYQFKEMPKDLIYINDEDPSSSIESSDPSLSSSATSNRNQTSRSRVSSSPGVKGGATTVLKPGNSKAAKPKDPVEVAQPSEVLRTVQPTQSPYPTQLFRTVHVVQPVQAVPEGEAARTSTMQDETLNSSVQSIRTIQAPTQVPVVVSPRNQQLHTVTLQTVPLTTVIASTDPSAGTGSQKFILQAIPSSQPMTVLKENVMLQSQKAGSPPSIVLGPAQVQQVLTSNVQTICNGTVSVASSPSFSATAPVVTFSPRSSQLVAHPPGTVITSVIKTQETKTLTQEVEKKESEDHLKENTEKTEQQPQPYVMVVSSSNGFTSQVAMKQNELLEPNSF
# In short: as §1
# EHF = target: T5, EHF (Homo sapiens, UniProt Q9NZC4 1-300); conditions: protein: recombinant; tags: N-terminal GST; dsDNA, one strand shown
# T5 sequence: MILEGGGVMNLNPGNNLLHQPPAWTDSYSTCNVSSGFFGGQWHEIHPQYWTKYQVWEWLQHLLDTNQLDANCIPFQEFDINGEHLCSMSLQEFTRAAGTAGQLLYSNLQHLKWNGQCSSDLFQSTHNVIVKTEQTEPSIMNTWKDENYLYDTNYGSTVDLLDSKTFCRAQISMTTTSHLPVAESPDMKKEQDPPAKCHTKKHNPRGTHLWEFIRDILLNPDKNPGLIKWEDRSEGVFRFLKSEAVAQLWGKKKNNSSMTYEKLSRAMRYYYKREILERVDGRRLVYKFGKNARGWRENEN
# In short: as §1
# SPI1 = SPI1 (Homo sapiens, UniProt P17947 1-270); conditions: protein: recombinant; tags: N-terminal GST; dsDNA, one strand shown
# In short: as §1
# SPIB = SPIB (Homo sapiens, UniProt Q01892 1-262); conditions: protein: recombinant; tags: N-terminal GST; dsDNA, one strand shown
# Sequence of SPIB (Q01892 whole entry): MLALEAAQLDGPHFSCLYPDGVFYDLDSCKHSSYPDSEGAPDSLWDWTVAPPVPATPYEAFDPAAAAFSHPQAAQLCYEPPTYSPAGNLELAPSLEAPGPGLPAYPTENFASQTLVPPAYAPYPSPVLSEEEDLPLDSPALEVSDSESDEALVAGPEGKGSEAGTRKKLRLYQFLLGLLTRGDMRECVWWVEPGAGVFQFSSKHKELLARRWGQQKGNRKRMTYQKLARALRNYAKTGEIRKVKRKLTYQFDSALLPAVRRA
# In short: as §1
# ELK3 = target: T6, ELK3 (Homo sapiens, UniProt P41970 1-407); conditions: protein: recombinant; tags: N-terminal GST; dsDNA, one strand shown
# T6 sequence: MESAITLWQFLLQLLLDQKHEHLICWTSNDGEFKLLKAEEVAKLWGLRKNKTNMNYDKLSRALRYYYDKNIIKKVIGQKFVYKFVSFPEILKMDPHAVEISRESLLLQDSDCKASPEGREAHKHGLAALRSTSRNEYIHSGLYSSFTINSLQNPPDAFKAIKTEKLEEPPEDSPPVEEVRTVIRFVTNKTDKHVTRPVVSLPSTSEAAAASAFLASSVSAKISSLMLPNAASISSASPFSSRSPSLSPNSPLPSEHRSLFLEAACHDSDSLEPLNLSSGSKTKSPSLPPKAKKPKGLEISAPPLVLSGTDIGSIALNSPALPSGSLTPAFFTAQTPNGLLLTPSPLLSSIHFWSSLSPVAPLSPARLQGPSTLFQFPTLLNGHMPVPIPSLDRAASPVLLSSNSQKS
# In short: as §1
# FEV = target: T7, FEV (Homo sapiens, UniProt Q99581 1-238); conditions: protein: recombinant; tags: N-terminal GST; dsDNA, one strand shown
# T7 sequence: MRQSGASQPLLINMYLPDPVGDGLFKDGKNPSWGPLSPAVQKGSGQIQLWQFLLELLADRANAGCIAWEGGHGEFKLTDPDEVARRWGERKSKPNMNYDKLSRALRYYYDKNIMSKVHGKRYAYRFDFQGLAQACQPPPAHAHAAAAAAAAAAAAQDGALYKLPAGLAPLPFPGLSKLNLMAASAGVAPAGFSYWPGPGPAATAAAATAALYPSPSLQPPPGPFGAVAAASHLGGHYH
# In short: as §1
# ETV5 = ETV5 (Homo sapiens, UniProt P41161 1-510); conditions: protein: recombinant; tags: N-terminal GST; dsDNA, one strand shown
# Sequence of ETV5 (P41161 whole entry): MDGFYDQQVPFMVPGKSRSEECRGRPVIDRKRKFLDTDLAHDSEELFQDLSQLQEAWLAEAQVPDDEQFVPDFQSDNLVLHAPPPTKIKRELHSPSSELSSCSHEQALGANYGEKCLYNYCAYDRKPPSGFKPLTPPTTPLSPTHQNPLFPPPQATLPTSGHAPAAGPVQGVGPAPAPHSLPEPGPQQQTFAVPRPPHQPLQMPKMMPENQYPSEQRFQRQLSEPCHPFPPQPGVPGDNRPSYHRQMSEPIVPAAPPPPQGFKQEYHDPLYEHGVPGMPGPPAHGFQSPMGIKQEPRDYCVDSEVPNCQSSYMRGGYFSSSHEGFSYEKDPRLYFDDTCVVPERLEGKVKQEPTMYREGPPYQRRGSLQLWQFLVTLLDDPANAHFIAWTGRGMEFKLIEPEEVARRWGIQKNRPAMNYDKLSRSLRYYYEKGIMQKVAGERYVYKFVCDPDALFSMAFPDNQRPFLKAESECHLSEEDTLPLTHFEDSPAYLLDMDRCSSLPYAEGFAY
# In short: as §1
# HSF1 = HSF1 (Homo sapiens, UniProt Q00613 1-529); conditions: protein: recombinant; tags: N-terminal GST; chain copies: 3; dsDNA, one strand shown
# Sequence of HSF1 (Q00613 whole entry): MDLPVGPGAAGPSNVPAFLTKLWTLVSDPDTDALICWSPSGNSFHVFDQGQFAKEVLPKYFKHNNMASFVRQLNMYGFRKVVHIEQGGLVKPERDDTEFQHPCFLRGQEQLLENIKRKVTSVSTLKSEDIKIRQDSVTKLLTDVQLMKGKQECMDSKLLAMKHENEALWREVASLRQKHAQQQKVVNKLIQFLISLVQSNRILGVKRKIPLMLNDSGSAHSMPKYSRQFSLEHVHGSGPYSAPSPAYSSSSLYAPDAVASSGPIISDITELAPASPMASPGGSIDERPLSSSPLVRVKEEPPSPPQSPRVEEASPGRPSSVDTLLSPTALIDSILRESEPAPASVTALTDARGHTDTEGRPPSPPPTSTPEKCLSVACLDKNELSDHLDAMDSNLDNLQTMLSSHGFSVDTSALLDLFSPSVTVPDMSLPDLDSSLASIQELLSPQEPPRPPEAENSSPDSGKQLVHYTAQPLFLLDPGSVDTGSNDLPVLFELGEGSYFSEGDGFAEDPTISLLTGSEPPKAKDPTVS
# In short: as §1
# SPIC = target: T8, SPIC (Homo sapiens, UniProt Q8N5J4 1-248); conditions: protein: recombinant; tags: N-terminal GST; dsDNA, one strand shown
# T8 sequence: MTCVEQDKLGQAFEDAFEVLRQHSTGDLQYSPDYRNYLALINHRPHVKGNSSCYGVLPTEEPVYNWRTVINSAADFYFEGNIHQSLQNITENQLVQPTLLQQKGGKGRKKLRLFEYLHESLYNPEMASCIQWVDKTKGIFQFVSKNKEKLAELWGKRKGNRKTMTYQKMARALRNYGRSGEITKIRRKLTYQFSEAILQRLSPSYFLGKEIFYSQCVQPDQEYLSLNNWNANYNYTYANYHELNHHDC
# In short: as §1
# ELF4 = ELF4 (Homo sapiens, UniProt Q99607 1-663); conditions: protein: recombinant; tags: N-terminal GST; dsDNA, one strand shown
# Sequence of ELF4 (Q99607 whole entry): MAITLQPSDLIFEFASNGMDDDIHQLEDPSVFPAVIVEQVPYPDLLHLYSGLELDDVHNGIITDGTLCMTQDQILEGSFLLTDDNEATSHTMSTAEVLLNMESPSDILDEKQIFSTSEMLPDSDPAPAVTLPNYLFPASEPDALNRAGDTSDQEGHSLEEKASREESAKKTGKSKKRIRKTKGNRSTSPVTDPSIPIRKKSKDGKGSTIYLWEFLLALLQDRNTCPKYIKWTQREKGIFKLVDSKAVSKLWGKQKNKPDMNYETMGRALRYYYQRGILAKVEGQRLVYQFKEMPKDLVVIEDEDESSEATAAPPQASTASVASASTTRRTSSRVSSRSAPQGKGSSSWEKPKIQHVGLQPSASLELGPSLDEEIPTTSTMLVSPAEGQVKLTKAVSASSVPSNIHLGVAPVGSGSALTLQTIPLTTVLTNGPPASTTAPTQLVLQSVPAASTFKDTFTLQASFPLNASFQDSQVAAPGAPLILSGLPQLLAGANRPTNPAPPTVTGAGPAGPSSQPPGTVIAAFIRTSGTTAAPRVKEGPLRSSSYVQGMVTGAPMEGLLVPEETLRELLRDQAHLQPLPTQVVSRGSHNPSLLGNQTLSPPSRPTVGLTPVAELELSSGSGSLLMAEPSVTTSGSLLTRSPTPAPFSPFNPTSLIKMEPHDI
# In short: as §1
# ELK4 = target: T9, ELK4 (Homo sapiens, UniProt P28324-2 1-405); conditions: protein: recombinant; tags: N-terminal GST; dsDNA, one strand shown
# T9 sequence: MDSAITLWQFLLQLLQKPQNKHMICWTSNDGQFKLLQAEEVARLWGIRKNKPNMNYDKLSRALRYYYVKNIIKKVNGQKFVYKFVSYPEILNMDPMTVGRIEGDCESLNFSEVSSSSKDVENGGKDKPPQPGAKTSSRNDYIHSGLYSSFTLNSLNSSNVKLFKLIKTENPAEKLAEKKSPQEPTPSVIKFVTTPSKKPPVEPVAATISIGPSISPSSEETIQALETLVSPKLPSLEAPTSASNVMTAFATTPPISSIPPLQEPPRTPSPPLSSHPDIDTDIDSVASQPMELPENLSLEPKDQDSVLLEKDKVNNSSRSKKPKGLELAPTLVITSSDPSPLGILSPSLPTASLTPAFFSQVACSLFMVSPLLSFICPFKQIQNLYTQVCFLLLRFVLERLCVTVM
# In short: as §1
# ETV2 = target: T10, ETV2 (Homo sapiens, UniProt O00321 1-342); conditions: protein: recombinant; tags: N-terminal GST; dsDNA, one strand shown
# T10 sequence: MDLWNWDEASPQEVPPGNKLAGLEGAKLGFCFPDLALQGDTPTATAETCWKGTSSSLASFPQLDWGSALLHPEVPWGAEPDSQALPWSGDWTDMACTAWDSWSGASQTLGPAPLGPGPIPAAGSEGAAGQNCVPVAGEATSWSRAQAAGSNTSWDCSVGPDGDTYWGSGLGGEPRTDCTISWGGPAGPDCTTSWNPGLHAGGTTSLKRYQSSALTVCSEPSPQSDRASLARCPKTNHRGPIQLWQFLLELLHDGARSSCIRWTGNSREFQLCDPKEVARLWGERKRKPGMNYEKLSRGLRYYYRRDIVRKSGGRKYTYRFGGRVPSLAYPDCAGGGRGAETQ
# In short: as §1
# ELF3 = target: T11, ELF3 (Homo sapiens, UniProt P78545 1-371); conditions: protein: recombinant; tags: N-terminal GST; dsDNA, one strand shown
# T11 sequence: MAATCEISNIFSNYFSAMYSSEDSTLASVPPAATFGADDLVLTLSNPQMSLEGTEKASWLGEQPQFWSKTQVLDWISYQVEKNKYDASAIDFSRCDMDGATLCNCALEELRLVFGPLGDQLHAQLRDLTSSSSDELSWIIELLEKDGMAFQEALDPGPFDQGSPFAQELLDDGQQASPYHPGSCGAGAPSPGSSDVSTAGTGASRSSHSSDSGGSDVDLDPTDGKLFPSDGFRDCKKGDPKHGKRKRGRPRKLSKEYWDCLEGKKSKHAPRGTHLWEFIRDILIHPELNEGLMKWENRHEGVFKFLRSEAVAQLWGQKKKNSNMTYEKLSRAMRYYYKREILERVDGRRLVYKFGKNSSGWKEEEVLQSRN
# In short: as §1
# CRX = CRX (Homo sapiens, UniProt O43186 1-299); conditions: protein: recombinant; tags: N-terminal GST; dsDNA, one strand shown
# Sequence of CRX (O43186 whole entry): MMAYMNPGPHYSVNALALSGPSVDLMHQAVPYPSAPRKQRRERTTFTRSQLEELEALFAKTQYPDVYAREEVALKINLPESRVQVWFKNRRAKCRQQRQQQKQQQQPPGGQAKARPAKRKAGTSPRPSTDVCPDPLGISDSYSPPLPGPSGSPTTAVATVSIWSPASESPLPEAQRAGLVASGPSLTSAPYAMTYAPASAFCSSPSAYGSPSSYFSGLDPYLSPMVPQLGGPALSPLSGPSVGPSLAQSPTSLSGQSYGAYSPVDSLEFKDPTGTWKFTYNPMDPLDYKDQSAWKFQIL
# In short: as §1
# ETV1 = ETV1 (Homo sapiens, UniProt P50549 1-477); conditions: protein: recombinant; tags: N-terminal GST; dsDNA, one strand shown
# Sequence of ETV1 (P50549 whole entry): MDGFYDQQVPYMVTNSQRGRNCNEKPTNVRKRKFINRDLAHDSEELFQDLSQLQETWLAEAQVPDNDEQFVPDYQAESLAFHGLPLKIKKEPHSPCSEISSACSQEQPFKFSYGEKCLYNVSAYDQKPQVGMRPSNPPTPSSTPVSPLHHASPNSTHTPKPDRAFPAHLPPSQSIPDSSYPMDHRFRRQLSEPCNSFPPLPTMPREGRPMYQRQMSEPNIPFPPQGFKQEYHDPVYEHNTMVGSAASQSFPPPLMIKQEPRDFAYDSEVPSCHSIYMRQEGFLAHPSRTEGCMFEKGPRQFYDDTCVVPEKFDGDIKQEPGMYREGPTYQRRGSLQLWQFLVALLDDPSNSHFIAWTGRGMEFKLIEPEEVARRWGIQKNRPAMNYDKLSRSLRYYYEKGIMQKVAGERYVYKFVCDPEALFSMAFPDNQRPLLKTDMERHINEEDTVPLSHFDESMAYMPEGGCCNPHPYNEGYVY
# In short: as §1
sequence,measurement,setting,value
AACACT,binding signal,FLI1,"1.27 fold enrichment (6-mer frequency, TF over GST control)"
same,binding signal,ELK1,"1.38 fold enrichment (6-mer frequency, TF over GST control)"
same,binding signal,GABPA,"1.32 fold enrichment (6-mer frequency, TF over GST control)"
same,binding signal,ERG,"1.31 fold enrichment (6-mer frequency, TF over GST control)"
same,binding signal,ELF1,"1.32 fold enrichment (6-mer frequency, TF over GST control)"
same,binding signal,EHF,"1.35 fold enrichment (6-mer frequency, TF over GST control)"
same,binding signal,SPI1,"1.36 fold enrichment (6-mer frequency, TF over GST control)"
same,binding signal,SPIB,"1.31 fold enrichment (6-mer frequency, TF over GST control)"
same,binding signal,ELK3,"1.23 fold enrichment (6-mer frequency, TF over GST control)"
same,binding signal,FEV,"1.26 fold enrichment (6-mer frequency, TF over GST control)"
same,binding signal,ETV5,"1.28 fold enrichment (6-mer frequency, TF over GST control)"
same,binding signal,HSF1,"1.18 fold enrichment (6-mer frequency, TF over GST control)"
same,binding signal,SPIC,"1.52 fold enrichment (6-mer frequency, TF over GST control)"
same,binding signal,ELF4,"1.3 fold enrichment (6-mer frequency, TF over GST control)"
same,binding signal,ELK4,"1.29 fold enrichment (6-mer frequency, TF over GST control)"
same,binding signal,ETV2,"1.26 fold enrichment (6-mer frequency, TF over GST control)"
same,binding signal,ELF3,"1.23 fold enrichment (6-mer frequency, TF over GST control)"
same,binding signal,CRX,"1.14 fold enrichment (6-mer frequency, TF over GST control)"
same,binding signal,ETV1,"1.25 fold enrichment (6-mer frequency, TF over GST control)"
